# Values without a mark were called inactive. Results filed as inconclusive are left out. Entries that show only a call come without a potency. The source made the active and inactive calls. Unless noted, the call rests on the fitted dose curve; in most records, active means well fitted curve in the direction sought with a large enough effect in the repeat runs; inconclusive means weak or mixed curves; inactive means no such curve, though single readings can be large; an effect the other way counts as inactive or inconclusive.
# Experiments:
# [1] = qHTS assay to identify small molecule agonists of the sonic hedgehog signaling (Shh) pathway (AID 1259368; calls by dose curve; further: series mostly up to about 92 µM; nearly all actives have a fitted effect of over 15% in size)
# Method in brief: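 NIH/3T3-derived 3T3Gli1-Luc cells carrying a stably integrated Gli1 response element–firefly luciferase reporter were plated, left 4 hr at 37 C, then given compounds in DMSO for 24 hr. Luminescence was read 30 min after adding luciferase reagent.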
# [2] = qHTS assay to identify small molecule antagonists of the sonic hedgehog signaling (Shh) pathway (AID 1259369; calls by dose curve; further: nearly all actives have a fitted effect of over 45% in size; further: potency means the concentration at half of the fitted maximal effect)
# Method in brief: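 NIH/3T3-derived 3T3Gli1-Luc cells with stably integrated Gli1-Luc reporter were preincubated 4hr at 37 C, then given compounds in DMSO plus Shh conditioned medium and incubated 24hr. Firefly luciferase luminescence read after 30min reagent at room temperature.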
# [3] = target: Estrogen receptor beta (Homo sapiens) (UniProt Q92731); assay: qHTS assay to identify small molecule agonists of the estrogen receptor beta (ER-beta) signaling pathway (AID 1259377; active means well fitted activation curve with a large enough effect in the signal ratio in the repeat runs, not every such curve was filed as active; the % refers to the signal ratio)
# Method in brief: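 In HEK293T cells bearing a UAS-beta-lactamase reporter under ER-beta control, DMSO-delivered compounds were incubated for 16 hr at 37C. Activity was detected as fluorescence 2 hours after LiveBLAzer B/G FRET substrate addition.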
# [4] = target: Estrogen receptor beta (Homo sapiens) (UniProt Q92731); assay: qHTS assay to identify small molecule antagonists of the estrogen receptor beta (ER-beta) signaling pathway (AID 1259378; active means well fitted inhibition curve with a large enough effect in the signal ratio in the repeat runs, not every such curve was filed as active; the % refers to the signal ratio; further: potency means the concentration at half of the fitted maximal effect)
# Method in brief: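 ER-beta-UAS-bla HEK293T (GripTite) cells in 2% charcoal-stripped FBS medium were preincubated 6 hr at 37C, dosed with compound, then stimulated with 1 nM E2 (final) for 16 hr; beta-lactamase reporter read by B/G FRET fluorescence after 2 hr substrate loading.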
# [5] = qHTS assay to identify small molecule agonists of the androgen receptor (AR) signaling pathway in the presence of an antagonist - cell viability counter screen (AID 1259379); further: nearly all actives have a fitted effect of over 25% in size; further: potency means the concentration at half of the fitted maximal effect; on activity change, negative = cytotoxicity: series mostly up to about 92 µM
# Method in brief: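 MDA-kb2 human breast carcinoma cells (stable MMTV-luciferase, AR/GR responsive) were seeded 3,000 cells/well, pre-incubated 5 hr at 37C without CO2, then given 3.0uM nilutamide and compounds at 15 concentrations for 16 hr. Viability was read by CellTiter-Fluor fluorescence.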
# [6] = target: Androgen receptor (Homo sapiens) (UniProt P10275); assay: qHTS assay to identify small molecule agonists of the androgen receptor (AR) signaling pathway in the presence of an antagonist (AID 1259381; calls by dose curve; further: nearly all actives have a fitted effect of over 15% in size)
# Method in brief: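 MDA-kb2 human breast carcinoma cells carrying an MMTV-luciferase reporter (AR- and GR-responsive) were treated with compounds at 15 concentrations plus 3.0uM final nilutamide for 16hr at 37C without CO2; luminescence was read after ONE-Glo addition.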
# [7] = qHTS assay to identify small molecule antagonists of the estrogen receptor beta (ER-beta) signaling pathway - cell viability counter screen (AID 1259382); further: series mostly up to about 92 µM; nearly all actives have a fitted effect of over 55% in size
# Method in brief: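 ER-beta-UAS-bla HEK293T cells (2,000/well, 2% charcoal-stripped FBS) were pre-incubated 6 hr at 37C, then given compound plus 1nM final 17-beta-estradiol for 16 hr. Viability was read in the same wells by CellTiter-Glo luminescence after 30 min at room temperature.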
# [8] = target: Estrogen receptor (Homo sapiens) (UniProt P03372); assay: qHTS assay to identify small molecule agonists of the estrogen receptor alpha (ER-alpha) signaling pathway in the presence of an antagonist (AID 1259383; calls by dose curve; further: top concentration of the series differs between compounds; nearly all actives have a fitted effect of over 15% in size)
# Method in brief: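 VM7Luc4E2 cells (endogenous full-length ER-alpha, 4×ERE-luciferase) were precultured 5 days in phenol red-free medium with 10% charcoal-stripped FBS, given 10.0nM ICI-182,780 (final), then treated with compounds at 15 concentrations for 22hr at 37C; luminescence read with ONE-Glo.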
# [9] = target: Progesterone receptor (Homo sapiens) (UniProt P06401); assay: qHTS assay to identify small molecule agonists of the progesterone receptor (PR) signaling pathway (AID 1346784; calls by dose curve; further: nearly all actives have a fitted effect of over 30% in size)
# Method in brief: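 Using charcoal-stripped serum (2%) to limit endogenous steroids, PR-UAS-bla HEK 293T cells received compounds for 16 hr at 37C after 6 hr plating; beta-lactamase FRET fluorescence was recorded following 2 hr substrate loading at room temperature.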
# [10] = target: Progesterone receptor (Homo sapiens) (UniProt P06401); assay: qHTS assay to identify small molecule antagonists of the progesterone receptor (PR) signaling pathway (AID 1346795; active means well fitted inhibition curve with a large enough effect in the signal ratio in the repeat runs, not every such curve was filed as active; the % refers to the signal ratio; further: potency means the concentration at half of the fitted maximal effect)
# Method in brief: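 Inhibition of R5020-induced (1 nM final) beta-lactamase reporter signal in PR-UAS-bla HEK293T cells was scored by FRET fluorescence after overnight (16 hr) compound treatment.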
# [11] = qHTS assay to identify small molecule antagonists of the progesterone receptor (PR) signaling pathway - cell viability counter screen (AID 1346798); further: series mostly up to about 92 µM; nearly all actives have a fitted effect of over 50% in size
# Method in brief: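 ATP content as viability readout: CellTiter-Glo luminescence, 30 min room temperature, in PR-UAS-bla HEK293T cells after 16 hr compound/R5020 treatment at 37C and 5% CO2.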
# [12] = qHTS assay to identify small molecule antagonists of the TGF-beta/Smad signaling pathway - cell viability counter screen (AID 1346824); further: nearly all actives have a fitted effect of over 50% in size
# Method in brief: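 SBE-bla HEK 293T cells were plated overnight at 37 C, then given compounds in DMSO plus TGF-beta1 (added as 0.25 ng/mL solution) for 5 hr. After the bla read, CellTiter-Glo was added to the same wells and luminescence read after 30 min at room temperature.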
# [13] = qHTS assay to identify small molecule agonists of the TGF-beta/Smad signaling pathway - cell viability counter screen (AID 1346829); further: top concentration of the series differs between compounds; nearly all actives have a fitted effect of over 45% in size
# Method in brief: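 SBE-bla HEK 293T cells plated overnight, compound exposure 5 hr at 37 C. Viability read in the same wells by CellTiter-Glo luminescence after 30 min at room temperature, following the beta-lactamase read.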
# [14] = qHTS assay to identify small molecule agonists of the TGF-beta/Smad signaling pathway (AID 1346859; active means well fitted activation curve with a large enough effect in the signal ratio in the repeat runs, not every such curve was filed as active; the % refers to the signal ratio; further: series mostly up to about 77 µM)
# Method in brief: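 Stable Smad binding element-beta-lactamase HEK 293T cells; 5 hr compound exposure at 37 C under 5% CO2; 2 hr room-temperature substrate step; fluorescence excited at 405 nm, collected at 460 nm and 530 nm.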
# [15] = target: Thyrotropin-releasing hormone receptor (Homo sapiens) (UniProt P34981); assay: qHTS assay to identify small molecule antagonists of the thyrotropin-releasing hormone receptor (TRHR) signaling pathway (AID 1346877; active means well fitted inhibition curve with a large enough effect in the repeat runs, not every such curve was filed as active; further: series mostly up to about 51 µM)
# Method in brief: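 TRHR-expressing HEK293 cells were seeded, cultured 18 h at 37 °C, then loaded with calcium dye for 2 h. Compounds were pre-incubated 5 min at room temperature before 1 nM TRH (final) was added, and kinetic fluorescence was recorded for 3 min.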
# [16] = qHTS assay to identify small molecule agonists of the estrogen receptor alpha (ER-alpha) signaling pathway in the presence of an antagonist - cell viability counter screen (AID 1259386);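 further: cells exposed to compounds for 22 h at 37 °C before the viability read; nearly all actives have a fitted effect of over 30% in size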; further: potency means the concentration at half of the fitted maximal effect; on activity change, negative = cytotoxicity: series mostly up to about 92 µM
# Method in brief: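 VM7Luc4E2 cells (endogenous full-length ER-alpha, 4×ERE-luciferase) were held 5 days in phenol red-free medium with 10% charcoal-stripped FBS, plated, then given 10.0nM ICI-182,780 and compounds at 15 concentrations for 22hr at 37C; viability read by CellTiter-Fluor fluorescence.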
# [17] = qHTS assay to identify small molecule agonists of the estrogen receptor beta (ER-beta) signaling pathway - cell viability counter screen (AID 1259380); further: nearly all actives have a fitted effect of over 30% in size; further: potency means the concentration at half of the fitted maximal effect
# Method in brief: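 ER-beta-UAS-bla HEK293T cells in medium with 2% charcoal-stripped FBS were preincubated 6 hr at 37C, dosed with compound in DMSO for 16 hr, then after the bla read, CellTiter-Glo was added for 30 min at room temperature; luminescence recorded.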
# [18] = qHTS assay to identify small molecule agonists or antagonists of the thyroid stimulating hormone receptor (TSHR) signaling pathway - wild type cell line counter screen (AID 1259384; calls by dose curve)
# Method in brief: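 Wild-type HEK293 cells were plated 18 h at 37 C/5% CO2, pin-dosed with compound plus Ro20-1724 medium, held 30 min at room temperature, then given cAMP-d2 and anti-cAMP-cryptate; fluorescence was read after 1 h. Fifteen concentrations, triplicate.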
# [19] = target: Thyrotropin receptor (Homo sapiens) (UniProt P16473); assay: qHTS assay to identify small molecule antagonists of the thyroid stimulating hormone receptor (TSHR) signaling pathway (AID 1259385; calls by dose curve; further: nearly all actives have a fitted effect of over 20% in size)
# Method in brief: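 TSHR-HEK293 cells were plated and held 18 h at 37C/5% CO2, then given compound plus Ro20-1724 and stimulated with TSH at 1.5 ng/mL final. After 30 min at room temperature, cAMP was detected with cAMP-d2/anti-cAMP-cryptate (1 h) by fluorescence.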
# [20] = qHTS assay to identify small molecule agonists of the progesterone receptor (PR) signaling pathway - cell viability counter screen (AID 1346799; calls by dose curve; further: nearly all actives have a fitted effect of over 45% in size)
# Method in brief: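 Cytotoxicity in PR-bla HEK293T cells: 16 h compound, 37C; CellTiter-Glo added post-FRET read; luminescence after 30 min RT.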
# Progesterone receptor (Homo sapiens), sequence (P06401 whole entry, looked up): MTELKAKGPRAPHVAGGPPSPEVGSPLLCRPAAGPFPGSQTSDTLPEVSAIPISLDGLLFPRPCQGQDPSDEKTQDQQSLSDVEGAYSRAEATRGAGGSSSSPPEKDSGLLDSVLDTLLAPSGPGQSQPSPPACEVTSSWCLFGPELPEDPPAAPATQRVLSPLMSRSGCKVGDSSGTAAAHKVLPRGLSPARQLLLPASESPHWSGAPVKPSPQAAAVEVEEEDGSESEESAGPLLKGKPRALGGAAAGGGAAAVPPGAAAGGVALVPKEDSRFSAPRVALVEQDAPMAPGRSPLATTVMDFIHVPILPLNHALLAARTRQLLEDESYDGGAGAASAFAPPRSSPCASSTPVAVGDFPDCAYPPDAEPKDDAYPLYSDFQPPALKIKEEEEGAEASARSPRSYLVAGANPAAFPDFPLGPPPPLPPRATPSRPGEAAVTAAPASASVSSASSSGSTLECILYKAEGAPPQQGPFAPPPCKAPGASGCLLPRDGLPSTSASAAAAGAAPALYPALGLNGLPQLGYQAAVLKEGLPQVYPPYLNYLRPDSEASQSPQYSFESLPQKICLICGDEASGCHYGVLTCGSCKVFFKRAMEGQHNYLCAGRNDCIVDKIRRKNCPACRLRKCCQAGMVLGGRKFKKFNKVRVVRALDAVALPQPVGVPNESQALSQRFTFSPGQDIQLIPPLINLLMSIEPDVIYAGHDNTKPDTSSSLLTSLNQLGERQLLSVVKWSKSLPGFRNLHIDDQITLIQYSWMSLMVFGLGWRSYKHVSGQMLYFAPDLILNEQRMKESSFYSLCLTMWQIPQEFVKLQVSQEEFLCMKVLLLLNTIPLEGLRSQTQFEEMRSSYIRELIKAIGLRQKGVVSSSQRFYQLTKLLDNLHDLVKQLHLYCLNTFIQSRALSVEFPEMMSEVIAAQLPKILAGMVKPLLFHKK
# Thyrotropin-releasing hormone receptor (Homo sapiens), sequence (P34981 whole entry, looked up): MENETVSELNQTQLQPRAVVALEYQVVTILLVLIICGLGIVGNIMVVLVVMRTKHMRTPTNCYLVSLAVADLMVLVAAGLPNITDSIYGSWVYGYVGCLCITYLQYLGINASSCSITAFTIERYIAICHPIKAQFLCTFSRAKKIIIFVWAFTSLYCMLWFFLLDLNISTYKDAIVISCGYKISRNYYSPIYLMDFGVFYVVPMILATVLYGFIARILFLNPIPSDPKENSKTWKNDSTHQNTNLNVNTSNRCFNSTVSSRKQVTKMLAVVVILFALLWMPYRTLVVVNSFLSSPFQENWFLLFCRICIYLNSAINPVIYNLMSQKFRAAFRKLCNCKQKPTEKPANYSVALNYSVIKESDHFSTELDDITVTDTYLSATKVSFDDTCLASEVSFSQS
# Estrogen receptor beta (Homo sapiens), sequence (Q92731 whole entry, looked up): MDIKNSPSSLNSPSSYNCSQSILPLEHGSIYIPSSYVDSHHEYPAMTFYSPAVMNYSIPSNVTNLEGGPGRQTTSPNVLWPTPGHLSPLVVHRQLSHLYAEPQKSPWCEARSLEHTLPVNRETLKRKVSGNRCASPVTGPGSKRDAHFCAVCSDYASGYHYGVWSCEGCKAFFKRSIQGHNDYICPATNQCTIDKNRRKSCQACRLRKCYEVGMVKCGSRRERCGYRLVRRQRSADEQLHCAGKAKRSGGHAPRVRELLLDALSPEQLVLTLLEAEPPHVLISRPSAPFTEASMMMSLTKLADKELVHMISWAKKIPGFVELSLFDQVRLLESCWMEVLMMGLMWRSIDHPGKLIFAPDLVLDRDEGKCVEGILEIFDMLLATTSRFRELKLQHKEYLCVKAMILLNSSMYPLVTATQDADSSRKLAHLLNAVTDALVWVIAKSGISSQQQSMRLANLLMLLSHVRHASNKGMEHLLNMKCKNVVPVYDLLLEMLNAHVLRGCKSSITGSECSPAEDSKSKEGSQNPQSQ
# Estrogen receptor (Homo sapiens), sequence (P03372 whole entry, looked up): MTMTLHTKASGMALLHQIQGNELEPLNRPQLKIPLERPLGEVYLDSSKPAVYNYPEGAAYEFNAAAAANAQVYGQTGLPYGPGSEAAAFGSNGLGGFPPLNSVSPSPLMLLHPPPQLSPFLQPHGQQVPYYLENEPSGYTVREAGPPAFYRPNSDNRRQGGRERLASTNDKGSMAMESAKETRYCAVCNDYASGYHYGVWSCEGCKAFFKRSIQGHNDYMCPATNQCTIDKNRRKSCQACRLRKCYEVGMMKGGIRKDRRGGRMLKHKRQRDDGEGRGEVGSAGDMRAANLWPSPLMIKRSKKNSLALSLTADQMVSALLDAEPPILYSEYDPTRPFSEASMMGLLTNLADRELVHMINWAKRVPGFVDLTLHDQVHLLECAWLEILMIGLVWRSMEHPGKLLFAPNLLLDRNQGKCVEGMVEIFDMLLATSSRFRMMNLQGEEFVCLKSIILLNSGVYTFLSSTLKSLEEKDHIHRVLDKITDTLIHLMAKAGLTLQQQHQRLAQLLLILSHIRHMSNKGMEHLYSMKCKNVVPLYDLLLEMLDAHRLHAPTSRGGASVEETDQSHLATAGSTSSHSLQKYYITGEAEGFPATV
# Thyrotropin receptor (Homo sapiens), sequence (P16473 whole entry, looked up): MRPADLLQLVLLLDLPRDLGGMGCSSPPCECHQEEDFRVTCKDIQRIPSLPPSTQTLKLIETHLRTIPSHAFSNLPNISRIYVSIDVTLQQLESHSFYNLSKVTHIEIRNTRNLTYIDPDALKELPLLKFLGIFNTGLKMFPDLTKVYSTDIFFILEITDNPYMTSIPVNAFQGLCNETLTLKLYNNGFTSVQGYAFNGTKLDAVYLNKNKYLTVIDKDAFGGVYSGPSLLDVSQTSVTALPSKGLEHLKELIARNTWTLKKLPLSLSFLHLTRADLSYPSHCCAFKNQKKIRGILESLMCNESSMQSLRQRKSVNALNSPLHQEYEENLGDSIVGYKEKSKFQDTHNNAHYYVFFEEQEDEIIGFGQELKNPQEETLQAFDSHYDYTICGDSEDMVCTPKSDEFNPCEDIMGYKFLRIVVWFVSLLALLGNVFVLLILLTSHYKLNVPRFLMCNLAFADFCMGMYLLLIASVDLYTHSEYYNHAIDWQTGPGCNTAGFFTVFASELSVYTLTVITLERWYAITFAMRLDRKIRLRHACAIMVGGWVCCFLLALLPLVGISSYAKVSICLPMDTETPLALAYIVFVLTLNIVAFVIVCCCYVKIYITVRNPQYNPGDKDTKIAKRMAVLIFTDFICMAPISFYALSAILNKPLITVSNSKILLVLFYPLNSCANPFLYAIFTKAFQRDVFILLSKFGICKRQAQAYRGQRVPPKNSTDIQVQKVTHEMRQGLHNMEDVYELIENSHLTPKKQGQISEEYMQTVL
# Androgen receptor (Homo sapiens), sequence (P10275 whole entry, looked up): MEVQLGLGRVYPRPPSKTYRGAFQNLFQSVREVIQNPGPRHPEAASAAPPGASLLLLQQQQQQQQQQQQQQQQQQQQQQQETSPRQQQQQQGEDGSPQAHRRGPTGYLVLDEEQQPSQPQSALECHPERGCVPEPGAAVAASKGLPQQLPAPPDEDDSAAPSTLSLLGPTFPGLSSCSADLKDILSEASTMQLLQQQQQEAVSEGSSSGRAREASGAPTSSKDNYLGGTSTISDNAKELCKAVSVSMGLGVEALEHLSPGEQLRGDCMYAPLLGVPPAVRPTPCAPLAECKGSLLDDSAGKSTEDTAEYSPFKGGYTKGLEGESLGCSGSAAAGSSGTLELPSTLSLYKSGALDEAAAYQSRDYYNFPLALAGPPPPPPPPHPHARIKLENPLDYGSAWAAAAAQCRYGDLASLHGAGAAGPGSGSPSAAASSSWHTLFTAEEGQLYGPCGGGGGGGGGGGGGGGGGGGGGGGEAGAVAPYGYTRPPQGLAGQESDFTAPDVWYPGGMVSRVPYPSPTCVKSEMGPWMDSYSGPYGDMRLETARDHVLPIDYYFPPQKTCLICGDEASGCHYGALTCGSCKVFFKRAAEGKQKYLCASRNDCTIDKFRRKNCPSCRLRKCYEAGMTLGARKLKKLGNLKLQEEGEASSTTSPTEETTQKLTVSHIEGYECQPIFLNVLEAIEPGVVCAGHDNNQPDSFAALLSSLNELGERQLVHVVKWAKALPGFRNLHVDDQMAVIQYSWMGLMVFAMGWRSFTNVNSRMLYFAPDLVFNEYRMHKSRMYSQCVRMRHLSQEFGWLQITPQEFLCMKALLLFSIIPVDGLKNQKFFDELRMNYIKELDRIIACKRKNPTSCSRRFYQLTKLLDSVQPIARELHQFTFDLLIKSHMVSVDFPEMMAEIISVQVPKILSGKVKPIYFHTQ
compound,measurement,setting,value
O=C(CCC1CCN(Cc2ccccc2)CC1)c1ccc2c(c1)NCCCC2,Potency,[1],inactive
same,Potency,[2],10.6 µM (active)
same,Potency,[3],inactive
same,Potency,[4],inactive
same,Potency,[5],29.8 µM (active)
same,Potency,[6],inactive
same,Potency,[7],inactive
same,Potency,[8],inactive
same,Potency,[9],inactive
same,Potency,[10],inactive
same,Potency,[11],inactive
same,outcome,[12],inactive
same,outcome,[13],inactive
same,outcome,[14],inactive
same,outcome,[15],inactive
CC(C)(C)CC(C)(C)c1ccc(OCCO)cc1,Potency,[1],inactive
same,Potency,[2],15.3 µM (active)
same,Potency,[3],inactive
same,Potency,[4],43 µM (active)
same,Potency,[5],30.5 µM (active)
same,Potency,[6],inactive
same,Potency,[8],inactive
same,Potency,[16],34.2 µM (active)
same,Potency,[10],48.3 µM (active)
same,outcome,[12],inactive
same,outcome,[13],inactive
same,outcome,[14],inactive
same,outcome,[15],inactive
C=CC(=O)NCOCC(C)C,Potency,[1],inactive
same,Potency,[2],inactive
same,Potency,[3],inactive
same,Potency,[4],inactive
same,Potency,[5],inactive
same,Potency,[17],inactive
same,Potency,[7],inactive
same,outcome,[18],inactive
same,Potency,[19],inactive
same,Potency,[16],inactive
same,Potency,[9],inactive
same,Potency,[10],inactive
same,Potency,[11],inactive
same,Potency,[20],inactive
same,outcome,[12],inactive
same,outcome,[13],inactive
same,outcome,[14],inactive
O=C(O)c1snc(Cl)c1Cl,Potency,[1],inactive
same,Potency,[2],inactive
same,Potency,[3],inactive
same,Potency,[4],inactive
same,Potency,[5],inactive
same,Potency,[17],inactive
same,Potency,[7],inactive
same,outcome,[18],inactive
same,Potency,[9],inactive
same,Potency,[10],inactive
same,Potency,[11],inactive
same,Potency,[20],inactive
same,outcome,[12],inactive
same,outcome,[13],inactive
same,outcome,[14],inactive
same,outcome,[15],inactive
CN1CCN(c2c(F)cc3c(=O)c(C(=O)O)cn4c3c2OCN4C)CC1,activity change,[1],"-1.02% [at 18.9 µM, stronger effect = higher value]"
same,"activity change, negative = inhibition",[2],2.85% [at 19 µM]
same,activation,[3],-0.625% [at 19 µM]
same,"activity, negative = inhibition",[4],2.63% [at 19 µM]
same,"activity change, negative = cytotoxicity",[5],0.471% [at 19 µM]
same,"activity change, negative = cytotoxicity",[17],3.44% [at 19 µM]
same,activation,[8],-0.999% [at 19 µM]
same,cAMP activity change,[18],0.366% [at 18.9 µM]
same,"activity change, negative = cytotoxicity",[16],0.0729% [at 19 µM]
same,activation,[9],1.06% [at 19 µM]
same,"activity change, negative = inhibition",[10],0.0233% [at 18.9 µM]
same,"activity change, negative = cytotoxicity",[11],10.3% [at 18.9 µM]
same,"activity change, negative = cytotoxicity",[20],0.954% [at 19 µM]
same,"viability change, negative = cytotoxic",[12],1.7% [at 15.8 µM]
same,"activity change, negative = cytotoxicity",[13],-7.56% [at 15.8 µM]
same,activation,[14],-0.914% [at 15.8 µM]
same,"activity, negative = inhibition",[15],2.89% [at 10.5 µM]
Cc1ccccc1N1C(=O)c2cc(S(N)(=O)=O)c(Cl)cc2NC1C (stereo unspecified),Potency,[1],inactive
same,Potency,[2],inactive
same,Potency,[3],inactive
same,Potency,[4],inactive
same,Potency,[5],inactive
same,Potency,[17],inactive
same,outcome,[18],inactive
same,Potency,[19],inactive
same,Potency,[16],inactive
same,Potency,[9],inactive
same,Potency,[10],inactive
same,Potency,[11],inactive
same,Potency,[20],inactive
same,outcome,[12],inactive
same,outcome,[13],inactive
same,outcome,[14],inactive
CCCCCC=CCC=CCCCCCCCC(=O)OCC,Potency,[1],inactive
same,Potency,[2],inactive
same,Potency,[3],inactive
same,Potency,[4],inactive
same,Potency,[5],inactive
same,Potency,[17],29.8 µM (active)
same,Potency,[7],inactive
same,Potency,[8],inactive
same,Potency,[19],inactive
same,Potency,[16],inactive
same,Potency,[10],inactive
same,Potency,[11],inactive
same,Potency,[20],inactive
same,outcome,[12],inactive
same,outcome,[13],inactive
same,outcome,[14],inactive
same,outcome,[15],inactive

# From PubChem BioAssay (Tox21)
